Source: PubChem (National Center for Advancing Translational Sciences (NCATS))
This is one part of a sample in which hits are shown more often than they occur.
KAT2A inh: qHTS Assay for Inhibitors of GCN5L2 | Histone acetyltransferase KAT2A (Homo sapiens), Q92830 | GCN5L2 HAT assay, ThioGlo1 CoA-SH fluorescence | AID 504327, 2011 | Potency, µM (doses to about 58.9 µM), hits mostly inhibitors | actives 0.21% (n = 390,000)
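Enzyme at 20nM final was mixed with library compounds for 15 min at room temperature. Peptide H3(1-25) at 75uM, acetyl-CoA at 70uM and ThioGlo1 at 50uM were then added. Plates were read immediately and after 20 min (Ex340nm/Em540nm).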
RECQ1 helicase: qHTS Assay for Inhibitors of RecQ-Like Dna Helicase 1 (RECQ1); RECQ1 DNA unwinding, red fluorescence kinetic read; actives 0.54% (n = 240,000); Potency, µM (top dose mostly 57.3 µM), most hits filed as inhibitors; ATP-dependent DNA helicase Q1 (Homo sapiens), P46063; further: nearly all actives have a fitted effect of over 30% in size
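RECQ1T1 50 nM; forked duplex (20 bp + 30-nt ss tails) 200 nM, ATP 2 mM final; pH 8.0, 2 mM MgCl2, 2.5 ug/ml poly(dI-dC); 15 min compound preincubation; discontinuous kinetic read over 2 h at RT.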
APE1 inh-1: qHTS Assay for Inhibitors of the Human Apurinic/apyrimidinic Endonuclease 1 (APE1) | recombinant APE1, TAMRA/BHQ-2 abasic DNA cleavage fluorescence | AID 2517, 2012 | actives 0.35% (n = 350,000) | Potency, µM (titrated, usually from 65.8 µM), usual class: inhibitors; further: nearly all actives have a fitted effect of over 55% in size
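Quantitative HTS: incision of a TAMRA/BHQ-2 double-stranded substrate bearing a tetrahydrofuran abasic site by 0.75 nM APE1 raises fluorescence. Substrate 50 nM final, added after 15 min compound preincubation at room temperature; progress as third-minus-first kinetic read difference.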
BLM inh: qHTS Assay for Inhibitors of Bloom's syndrome helicase (BLM) | RecQ-like DNA helicase BLM (Homo sapiens), P54132 | recombinant BLM DNA unwinding, fluorescence dequenching | Potency, µM (doses to about 56.1 µM), usual class: inhibitors | actives 0.2% (n = 350,000); further: nearly all actives have a fitted effect of over 35% in size
KDM4E inh: qHTS Assay for Inhibitors of Human Jumonji Domain Containing 2E (JMJD2E); Lysine-specific demethylase 4E (Homo sapiens), B2RXH2; JMJD2E catalytic domain, FDH-coupled NADH fluorescence (FDH is formaldehyde dehydrogenase); Potency, µM (highest dose often 57.1 µM), hits mostly inhibitors; actives 1.6% (n = 230,000); AID 2147, 2009; active means well fitted inhibition curve with a large enough effect, not every such curve was filed as active; inconclusive means small, poorly fitted or top-dose-only effect, or another doubt; inactive means no such curve, though single readings can be large or run the other way; further: nearly all actives have a fitted effect of over 50% in size
TDP1 inh: qHTS Assay for Inhibitors of Tyrosyl-DNA Phosphodiesterase (TDP1). Tyrosyl-DNA phosphodiesterase 1 (Homo sapiens), Q9NUW8. recombinant TDP1, AlphaScreen DNA substrate cleavage. Potency, µM (highest dose often 130 µM), hits mostly inhibitors. actives 0.28% (n = 350,000). AID 485290, 2010; further: nearly all actives have a fitted effect of over 40% in size
Target sequence (Q9NUW8 whole entry, looked up): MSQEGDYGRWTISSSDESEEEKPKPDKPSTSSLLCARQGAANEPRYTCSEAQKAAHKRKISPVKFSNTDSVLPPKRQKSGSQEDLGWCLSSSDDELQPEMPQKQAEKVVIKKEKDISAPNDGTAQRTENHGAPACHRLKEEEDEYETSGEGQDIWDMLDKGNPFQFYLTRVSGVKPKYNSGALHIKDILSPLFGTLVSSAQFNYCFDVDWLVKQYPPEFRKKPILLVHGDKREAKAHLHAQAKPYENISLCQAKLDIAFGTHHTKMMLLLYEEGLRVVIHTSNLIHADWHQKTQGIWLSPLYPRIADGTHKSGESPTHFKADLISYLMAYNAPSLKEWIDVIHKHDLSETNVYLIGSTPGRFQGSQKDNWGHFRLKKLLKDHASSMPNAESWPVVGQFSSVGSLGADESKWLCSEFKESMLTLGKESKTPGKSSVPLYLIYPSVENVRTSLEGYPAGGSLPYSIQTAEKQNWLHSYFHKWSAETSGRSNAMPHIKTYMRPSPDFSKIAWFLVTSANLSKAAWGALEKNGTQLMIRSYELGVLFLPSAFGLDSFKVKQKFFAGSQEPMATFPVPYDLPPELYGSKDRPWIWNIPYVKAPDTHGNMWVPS
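E. coli-derived human Tdp1, 1 nM final. Cpd preinc 15 min RT; substrate 15 nM final, 5 min RT; AS bead mix 10 ug/ml final, 10 min RT. Signal loss = tyrosine-FITC cleavage. No-enzyme wells = max signal.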
APE1 dye cs: Counterscreen for APE1 Inhibitors: Fluorescent Dye Displacement Assay. shares compounds with APE1 inh-1. DNA fluorescent dye displacement counterscreen, fluorescence. Potency, µM (highest dose often 28.5 µM), actives largely listed as inhibitors. actives 7% (n = 480);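 further: loss of thiazole orange fluorescence as the dye is displaced from duplex DNA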
EndoIV counter: Counterscreen for APE1 Inhibitors: qHTS Assay for Inhibitors of Endonuclease IV. shares compounds with APE1 inh-1. E. coli Endo IV, fluorogenic AP-site DNA cleavage. Potency, µM (series often up to 27.1 µM), most hits filed as inhibitors. actives 4% (n = 560)
APE1 inh-2: Confirmation qHTS Assay for Inhibitors of the Human Apurinic/apyrimidinic Endonuclease 1 (APE1); shares compounds with APE1 inh-1; purified APE1, fluorogenic abasic-site DNA cleavage; Potency, µM (doses to about 57.1 µM), actives largely listed as inhibitors; actives 44% (n = 750); AID 2572, 2010; further: nearly all actives have a fitted effect of over 30% in size
APE1 FP inh: qHTS FP-Based Assay for Inhibitors of the Human Apurinic/apyrimidinic Endonuclease 1 (APE1) | shares compounds with APE1 inh-1 | APE1 binding to TAMRA-labelled double-stranded DNA, fluorescence polarization displacement | Potency, µM (titrated, usually from 28.5 µM), hits mostly inhibitors | actives 7% (n = 480) | AID 2573, 2010
A number is an active result; ! = not confirmed by another sample; [ ] = dose if it differs, or a comment. Unless noted, the call rests on the fitted dose curve; in most records, active means well fitted curve in the direction sought with a large enough effect; inconclusive means small, poorly fitted or top-dose-only effect, or another doubt; inactive means no such curve, though single readings can be large; an effect the other way counts as inactive or inconclusive.

Screening Nc1ccc(NC(=O)c2ccc(C(=O)Nc3ccc(N)cc3)cc2)cc1 returned KAT2A inh inactive, RECQ1 helicase inactive, APE1 inh-1 inactive, BLM inh inactive, KDM4E inh inactive, TDP1 inh 79.4µM and APE1 inh-2 inconclusive.
For N[C@@H](CCC(=O)N[C@@H](CSN=O)C(=O)NCC(=O)O)C(=O)O the results were KAT2A inh inactive and APE1 inh-1 inactive.
For CC(C)NS(=O)(=O)c1ccc2nc(NC(=O)c3cncc(Br)c3)sc2c1 the results were KAT2A inh inconclusive, BLM inh inactive and TDP1 inh inactive.
`CCOC(=O)N1CCN(C(=O)c2c(O)c3cccc4c3n(c2=O)CC4)CC1` gave KAT2A inh inactive, RECQ1 helicase inactive, APE1 inh-1 40µM, BLM inh inactive, KDM4E inh inactive, TDP1 inh inactive, APE1 dye cs inactive, EndoIV counter inactive, APE1 inh-2 inactive and APE1 FP inh inactive.
O=C(CNC(=O)c1cccnc1)N/N=C/c1ccc(O)cc1O was read as KAT2A inh inconclusive, APE1 inh-1 inactive and BLM inh inactive.
For Nc1nonc1-c1nc2ccccc2n1CC(=O)N/N=C/c1ccc(-c2cccc(C(=O)O)c2)o1 the results were KAT2A inh inactive, RECQ1 helicase inactive, APE1 inh-1 inconclusive, BLM inh inconclusive, KDM4E inh inconclusive, TDP1 inh 14µM, APE1 dye cs inactive, EndoIV counter inactive, APE1 inh-2 13µM and APE1 FP inh inactive.
O=C(NCc1ccco1)c1cnc2sccn2c1=O was read as KAT2A inh inactive, RECQ1 helicase inactive, APE1 inh-1 inactive, BLM inh inactive, KDM4E inh inactive and TDP1 inh inactive.
Screening Cc1ccc(S(=O)(=O)N2[C@@H](c3ccc(Br)cc3)C(C(=O)O)=CC[C@H]2c2cccc(Cl)c2)cc1 returned KAT2A inh inconclusive, APE1 inh-1 inactive and TDP1 inh inactive.
C/C=C\C=C/C(=O)Nc1cccc(C2=NOC3(C2)C[C@@H](C(N)=O)N(C(=O)/C=C/C=C\C)C3)c1 (stereo partly specified) was read as KAT2A inh inactive, RECQ1 helicase 22.4µM, APE1 inh-1 35.5µM, BLM inh 10µM, KDM4E inh inconclusive, TDP1 inh 20µM and APE1 inh-2 inconclusive.
For C=CCc1cccc2cc(C(=O)Nc3ccc(S(=O)(=O)Nc4nnc(CC)s4)cc3)c(=O)oc12 the results were KAT2A inh inactive, RECQ1 helicase inactive, APE1 inh-1 inconclusive, BLM inh inconclusive, KDM4E inh inactive, TDP1 inh 50.1µM and APE1 inh-2 39.8µM.
For Cc1ccc(N2NC(=O)/C(=C/c3ccc(-c4ccc(Cl)c(C(=O)O)c4)o3)C2=O)cc1C the results were KAT2A inh inactive, RECQ1 helicase inactive, APE1 inh-1 inactive, BLM inh inactive and KDM4E inh inactive.
`Cc1nc(N=Nc2cc(S(=O)(=O)O)c3cc([N+](=O)[O-])cc(S(=O)(=O)O)c3c2)c(COP(=O)(O)O)c(C=O)c1O` gave KAT2A inh inconclusive, RECQ1 helicase inconclusive, APE1 inh-1 2.5µM, BLM inh inactive, KDM4E inh 7.9µM, TDP1 inh inconclusive, EndoIV counter 25µM and APE1 inh-2 1.1µM.
For O=C1ON=C(c2ccccc2)/C1=C/c1ccc(O)cc1 the results were KAT2A inh inactive, APE1 inh-1 inactive, BLM inh inactive and TDP1 inh inactive.
Screening O=C1c2ccccc2C(=O)N1c1cccc(Cl)c1 returned TDP1 inh inactive.
Screening Fc1ccc(Nc2ncnc3ccc(-c4ccoc4)cc23)cc1 returned KAT2A inh inconclusive, RECQ1 helicase inactive, APE1 inh-1 inactive and BLM inh inactive.
For COc1c(-c2ccc(O)c(O)c2)oc2cc(O)cc(O)c2c1=O the results were KAT2A inh inactive, RECQ1 helicase 17.8µM!, APE1 inh-1 inconclusive, BLM inh 11.2µM!, KDM4E inh 14.1µM, TDP1 inh inactive, APE1 dye cs inconclusive, EndoIV counter inactive, APE1 inh-2 inconclusive and APE1 FP inh inactive.
Screening [N-]=[N+]=Nc1ccc(C(=O)CSC[C@H](NC(=O)CC[C@H](N)C(=O)O)C(=O)NCC(=O)O)cc1 returned KAT2A inh 7.94µM, RECQ1 helicase inactive, APE1 inh-1 inconclusive, KDM4E inh inactive, TDP1 inh inconclusive, EndoIV counter inactive and APE1 inh-2 inactive.
For Cc1cc(O)c(C=O)c2c1C(=O)Oc1c(COC(=O)/C=C/C(=O)O)c(O)c(C(=O)O)c(C)c1O2 the results were KAT2A inh 20µM, RECQ1 helicase 3.98µM, APE1 inh-1 1.26µM, BLM inh inactive, KDM4E inh inconclusive, TDP1 inh 39.8µM, EndoIV counter inactive and APE1 inh-2 11.2µM.
`CCCN(CCC)C(=O)Cc1ccc(F)cc1` gave KAT2A inh inactive, RECQ1 helicase inactive, APE1 inh-1 inactive, BLM inh inactive, KDM4E inh inactive and APE1 inh-2 inconclusive.
